# Test results published in PubChem BioAssay (NCATS).
# Inconclusive results are not listed. Entries that show only a call come without a potency. Active and inactive are the calls of the source. Calls follow the shape of the dose curve; as a rule, active = well fitted activation curve with a large enough effect; inconclusive = small, poorly fitted or top-dose-only effect; inactive = no such curve, though single readings can be large or run the other way.
# Biological target: Arylsulfatase A (Homo sapiens) (UniProt P15289)
# Sequence (P15289 whole entry, looked up): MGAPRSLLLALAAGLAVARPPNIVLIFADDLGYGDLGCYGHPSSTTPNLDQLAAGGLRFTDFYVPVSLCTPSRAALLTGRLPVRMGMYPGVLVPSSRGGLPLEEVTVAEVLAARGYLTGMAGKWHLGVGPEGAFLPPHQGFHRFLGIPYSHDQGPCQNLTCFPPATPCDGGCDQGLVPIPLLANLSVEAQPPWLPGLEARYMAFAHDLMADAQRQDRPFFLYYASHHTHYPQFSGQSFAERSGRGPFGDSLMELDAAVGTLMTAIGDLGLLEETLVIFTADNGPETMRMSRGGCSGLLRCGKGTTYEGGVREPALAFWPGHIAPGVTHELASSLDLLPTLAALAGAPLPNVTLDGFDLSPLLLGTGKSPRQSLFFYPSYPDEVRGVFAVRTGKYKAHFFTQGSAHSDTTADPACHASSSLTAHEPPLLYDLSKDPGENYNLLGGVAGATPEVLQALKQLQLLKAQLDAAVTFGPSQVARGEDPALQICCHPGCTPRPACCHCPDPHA
# Experiment: qHTS screen for enhancers of Arylsulfatase A (ASA1): LOPAC Validation Assay (AID 720538)
# Conditions: ASA enzyme activity, LOPAC qHTS enhancer assay; series mostly up to 57.5 µM
# Procedure, shortened: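 SV40-transformed skin fibroblasts from an MLD patient (ASA-I179S) were treated with compounds for 48h at 37 degree C, then lysed with 0.5mM pNCS final substrate for 14h at room temperature; NaOH stop, fluorescence read (Ex=525 nm; Em=598 nm).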
# Potency is read from the fitted curve at half-maximal effect.
row,Structure (SMILES),Potency
1,Nc1ncnc2c1c(I)cn2[C@@H]1C[C@H](N)[C@@H](O)[C@H]1O,inactive
2,OC[C@H]1O[C@@H](n2cnc3c(Nc4ccccc4)ncnc32)[C@H](O)[C@@H]1O,inactive
3,NCCNC(=O)c1ncsc1-c1cccc(F)c1,inactive
4,Cc1ccc(S(=O)(=O)/C=C/C#N)cc1,inactive
5,Clc1ccc(N2CCN(Cc3c[nH]c4ncccc34)CC2)cc1,inactive
6,CC(=O)SCC[N+](C)(C)C,inactive
7,CC1(C)CCC=[N+]1[O-],inactive
8,CN1C2CCC1CC(OC(=O)C(O)c1ccccc1)C2 (centres undefined),inactive
9,CSc1nc(N)c2ncn([C@@H]3O[C@H](COP(=O)(O)OP(=O)(O)OP(=O)(O)O)[C@@H](O)[C@H]3O)c2n1,inactive
10,NS(=O)(=O)C#Cc1ccccc1,inactive
11,CC(C)ON([C@@H](C(=O)NO)C(C)C)S(=O)(=O)c1ccc(-c2ccccc2)cc1,inactive
12,O=c1[nH]c2cc([N+](=O)[O-])c([N+](=O)[O-])cc2[nH]c1=O,8.49 µM (active)
13,Cc1ccc(O)c(N=Nc2ccccc2)n1,inactive
14,O=C(O)/C=C/C(O)c1ccc(Cl)cc1 (centres undefined),inactive
15,COc1cccc(C(=O)NCCN2CCN(c3ccc(Cl)cc3)CC2)c1,inactive
16,Nc1nc(SCc2ccc([N+](=O)[O-])cc2)c2ncn([C@@H]3O[C@H](CO)[C@@H](O)[C@H]3O)c2n1,inactive
17,COc1ccccc1N1CCN(CCN(C(=O)c2ccc(I)cc2)c2ccccn2)CC1,inactive

row,Structure (SMILES),Potency
1,NC(CCCP(=O)(O)O)C(=O)O (centres undefined),inactive
2,O=C(O)c1cc([N+](=O)[O-])ccc1NCCCc1ccccc1,inactive
3,N[C@@H](CC(=O)O)C(=O)O,inactive
4,COc1ccc2c(c1)CCC1C2CC[C@@]2(C)C1CC[C@@H]2NCCCCCCN1C(=O)CCC1=O (some centres undefined),inactive
5,CCCCCCCCCCCCCCCC(=O)OC(CC(=O)O)C[N+](C)(C)C (centres undefined),inactive
6,Cn1c(=O)c2[nH]c(-c3ccccc3)nc2n(C)c1=O,inactive
7,CCCCCCCCCCCCCCCCCCNC(=O)OCC(COP(=O)([O-])OCC[n+]1ccsc1)OC (centres undefined),inactive
8,CNC(=O)[C@H]1O[C@@H](n2cnc3c(NCc4ccc(N)cc4)ncnc32)[C@H](O)[C@@H]1O,inactive
9,OC[C@H]1O[C@@H](n2cnc3c(NC4CCCCC4)ncnc32)[C@H](O)[C@@H]1O,inactive
10,Cc1ccccc1CNc1ncnc2c1ncn2C1OC(CO)C(O)C1O (centres undefined),inactive
11,O=C1NC(=O)/C(=C/c2ccc(-c3ccc(F)cc3O)o2)S1,inactive
12,NC(=S)NCCC[C@H](N)C(=O)O,inactive
13,CN1CCc2cc(O)c(O)cc2C(c2ccccc2)C1 (centres undefined),21.3 µM (active)
14,CCCN(CC1CC1)c1nc(C)nc(Nc2c(Cl)cc(Cl)cc2Cl)c1Cl,inactive
15,N#C/C(=C\c1c[nH]c2ccccc12)C(=O)c1ccc(O)c(O)c1,inactive
16,Cc1cc(NC(=O)Nc2ccc3c(ccn3C)c2)sn1,inactive
17,CO/N=C(\C(=O)N[C@@H]1C(=O)N2C(C(=O)O)=C(COC(C)=O)CS[C@H]12)c1csc(N)n1,inactive
